The results in this text go back to PubChem BioAssay (NCI).

Some test systems named below: T-47D breast; BT-549 breast; MDA-MB-435 melanoma; SW-620 colon; MCF7 breast; HCT-116 colon; HCC-2998 colon; KM12 colon.
Experiment in all cases: NCI-60 one-dose screen, 48 h (100 = growth as untreated, 0 = no growth, -100 = all killed)
Common to all, as to conditions: 10 µM unless noted

This is part of a sample that, as a whole, favours compounds with a hit. Of some 83,000 tested, about 20% had one in any assay.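 Assay: single dose, 48 h. Readout: percent growth (0 = no net growth; negative = cell death). Active: <10.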 Values without a mark were called inactive. Activity calls are given as the source filed them.

Consider `CCOC(=O)c1c(C(=O)c2cn(C)c3ccc(Br)cc23)c(-c2cn(C)c3ccc(Br)cc23)n(NC(=O)OC(C)(C)C)c1C`, for which the growth in the experiment with T-47D breast was 58.8% [100 µM]; with BT-549 breast, 39.2% [100 µM]; with MDA-MB-435 melanoma, 96.5% [100 µM]; with SW-620 colon, 91.8% [100 µM]; in the experiment on MCF7 breast, 78.3% [100 µM]; with HCT-116 colon, 54% [100 µM]. In addition, the growth with HCC-2998 colon is 111% [100 µM]; with KM12 colon, 89.4% [100 µM].
Consider `CCOc1nc(-c2ccccc2)cc2c(O)c(C(=O)N/N=C/c3ccccc3)[nH]c(=O)c12`, for which the growth in the experiment with T-47D breast was 110%; in the experiment on BT-549 breast, 167%; in the experiment on MDA-MB-435 melanoma it was 123%; with SW-620 colon, 100%; with MCF7 breast, 101%; in the experiment on HCT-116 colon, 111%. Further, the growth was 8.59% (active) in the experiment with HCC-2998 colon and 109% with KM12 colon.
For the compound `COc1ccc(/C=C/C(=O)c2cccc(OCCCCOc3cccc(C(=O)/C=C/c4ccc(OC)c(OC)c4)c3)c2)cc1OC`, the growth in the experiment with T-47D breast was 43.3%; in the experiment on BT-549 breast it was 60.7%; in the experiment on MDA-MB-435 melanoma, 75.5%; with SW-620 colon it was 89.5%; in the experiment with MCF7 breast it was 44.3%; in the experiment on HCT-116 colon it was 58.6%. In addition, the growth is 116% in the experiment with HCC-2998 colon and 79.1% in the experiment with KM12 colon.
Turning to `Cn1c(=O)cc2c3c(c(NCCCO)ccc31)C(=O)c1ccccc1-2`, the growth in the experiment with T-47D breast was 51.8%; in the experiment on BT-549 breast, 73.6%; in the experiment with MDA-MB-435 melanoma, 44%; with SW-620 colon, 32.6%; in the experiment with MCF7 breast it was 27.6%; in the experiment on HCT-116 colon it was 16.5%. Further, the growth was 49.1% in the experiment with HCC-2998 colon and 42.7% in the experiment on KM12 colon.
On to `O=C(Nc1nc2ccccc2s1)c1ccc(F)cc1`, for which the growth was 55.3% in the experiment with T-47D breast; 109% in the experiment with BT-549 breast; 101% in the experiment on MDA-MB-435 melanoma; 112% with SW-620 colon; 68.1% with MCF7 breast; 92.8% in the experiment on HCT-116 colon. Further, the growth is 69.9% with HCC-2998 colon and 52.8% in the experiment on KM12 colon.
As to `Nc1nc2ccc(-c3nc4ccc5[nH]ncc5c4c4c3CCCC4)cc2s1`, the growth is 110% in the experiment with T-47D breast; 106% in the experiment with BT-549 breast; 111% in the experiment with MDA-MB-435 melanoma; 106% in the experiment with SW-620 colon; 97.7% with MCF7 breast; 91.8% in the experiment with HCT-116 colon. The results for the growth in the experiment on HCC-2998 colon and in the experiment on KM12 colon were 107% and 101%, respectively.
In the case of `COc1ccc2c(c1OC)CO[C@@H]2[C@H]1c2c(cc3c(c2OC)OCO3)CCN1S(=O)(=O)c1cn(C)cn1`, the growth is 33.4% in the experiment on T-47D breast; 38.2% with BT-549 breast; -27.3% (active) in the experiment with MDA-MB-435 melanoma; 25.4% with SW-620 colon; 16.9% in the experiment on MCF7 breast; 14.4% in the experiment on HCT-116 colon. For the same compound, the results for the growth in the experiment on HCC-2998 colon and with KM12 colon were 11.7% and 11.3%, respectively.
In the case of `O=C(NCc1ccc(Cl)cc1Cl)C1CCC(=O)N1c1cccs1` (stereo not given), the growth in the experiment on T-47D breast was 75.8%; with BT-549 breast, 86%; in the experiment on MDA-MB-435 melanoma it was 97.2%; with SW-620 colon, 106%; in the experiment on MCF7 breast it was 88%; with HCT-116 colon, 79%. The values for the growth with HCC-2998 colon and with KM12 colon were 93.4% and 101%, respectively.
As to `Cc1nc2sc(C(=O)Nc3cccc4ccccc34)c(N)c2cc1C(O)c1ccccc1` (stereo not given), the growth with T-47D breast is 45.4%; with BT-549 breast it was 40.2%; with MDA-MB-435 melanoma it was 0.328% (active); with SW-620 colon, 20.2%; in the experiment with MCF7 breast, 12.4%; in the experiment with HCT-116 colon, 8.89% (active). Besides, the growth in the experiment with HCC-2998 colon was 5.55% (active); in the experiment with KM12 colon, 7.64% (active).
As for `Cc1cc(N2CCN(CCNc3ccnc4cc(Cl)ccc34)CC2)nc(N2CCOCC2)n1`, the growth is 55.9% in the experiment on T-47D breast; 74.2% in the experiment with BT-549 breast; 80.1% in the experiment with MDA-MB-435 melanoma; 79.4% in the experiment with SW-620 colon; 53.3% with MCF7 breast; 38.5% with HCT-116 colon. The growth in the experiment with HCC-2998 colon was 37.4%; in the experiment on KM12 colon, 76.6%.
On to `NC(Cc1ccc(O)c([N+](=O)[O-])c1)C(=O)O` (stereo not given), for which the growth in the experiment on T-47D breast is 103%; with BT-549 breast it was 96.9%; in the experiment with MDA-MB-435 melanoma it was 112%; with SW-620 colon it was 104%; in the experiment with MCF7 breast, 98%; in the experiment on HCT-116 colon, 98.5%. The growth in the experiment on HCC-2998 colon is 99.6%; in the experiment on KM12 colon it was 103%.
Take `N#Cc1c(-c2ccccc2)[nH]c2ncc(-c3ccccc3)n2c1=O`: the growth in the experiment on T-47D breast is 71.9%; in the experiment on BT-549 breast, 89.1%; in the experiment with MDA-MB-435 melanoma, 102%; in the experiment on SW-620 colon it was 101%; in the experiment with MCF7 breast, 71.3%; in the experiment on HCT-116 colon it was 87%. Further, the growth in the experiment on HCC-2998 colon is 83.3%; in the experiment on KM12 colon, 89.8%.
On to `CC(C)c1ccc(C(=O)Nc2nc3ccc(O)c(CN(C)C)c3s2)cc1`, for which the growth in the experiment with T-47D breast is 77.8%; in the experiment with BT-549 breast, 73.6%; in the experiment on MDA-MB-435 melanoma it was 55.4%; with SW-620 colon, 36.2%; with MCF7 breast, 80.5%; with HCT-116 colon, 47.3%. The growth is 63.7% in the experiment with HCC-2998 colon and 36% with KM12 colon.
In the case of `Cc1cn(-c2cc(NC(=O)c3cccc(C#Cc4cccc5[nH]nc(N)c45)c3)cc(C(F)(F)F)c2)cn1`, the growth is 39.2% in the experiment with T-47D breast; 30.3% in the experiment on BT-549 breast; 36.1% with MDA-MB-435 melanoma; 44.1% in the experiment on SW-620 colon; 34.2% in the experiment with MCF7 breast; 23.5% in the experiment with HCT-116 colon. The growth with HCC-2998 colon is 39.1%; in the experiment with KM12 colon, 20.6%.
With `Cc1ccc(-c2nc(N3CCCNCC3)c3oc(-c4ccccc4)nc3n2)cc1`, the growth in the experiment on T-47D breast is -67.5% (active); in the experiment on BT-549 breast, 81.2%; in the experiment on MDA-MB-435 melanoma it was -87.9% (active); with SW-620 colon it was -73.3% (active); with MCF7 breast it was -74.7% (active); in the experiment with HCT-116 colon it was -79.2% (active). Besides, the results for the growth with HCC-2998 colon and in the experiment on KM12 colon were -92.1% (active) and -81.5% (active), respectively.
